Source: PubChem (National Center for Advancing Translational Sciences (NCATS))
SMN2 splice up: qHTS Assay for Enhancers of SMN2 Splice Variant Expression. AID 1458, 2008. actives 2.8% (n = 210,000). HEK293 SMN2-luciferase splicing reporter, luminescence, 30-36 h. Potency, µM (highest dose often 46.1 µM), without a hit: at the top dose activity change, positive = activation, actives largely listed as activators; also: % of control where 0% means no effect; nearly all actives have a fitted effect of over 55% in size
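HEK293 cells carry an SMN2 minigene-luciferase reporter in which exon 7 inclusion puts luciferase in frame. Cells were seeded at 2000 cells/well, attached for 10-12 hours, then exposed to compounds for 30-36 hours at 37C before ONE-Glo luminescence.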
Luc counter: Counterscreen for Luciferase (Kinase-Glo TM) Inhibition. Kinase-Glo luciferase, ATP luminescence, 8 min. Potency, µM (titrated, usually from 38.3 µM), without a hit: at the top dose activity change, negative = inhibition, usual class: inhibitors. actives 0.28% (n = 200,000); also: % is scaled to controls: 0 for no effect and ±100 for the full control effect; nearly all actives have a fitted effect of over 60% in size
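Kinase-Glo luciferase light output from ATP and luciferin was measured with 10 uM ATP, within the enzyme's linear range. Buffer: 50 mM imidazole pH 7.2, 50 mM KCl, 7 mM MgCl2, 0.01% Tween 20, 0.05% BSA; luminescence read after 8 min at ambient temperature.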
FLuc modulator: qHTS profiling assay for firefly luciferase inhibitor/activator using purifed enzyme and Km concentrations of substrates (counterscreen for miR-21 project). Luciferin 4-monooxygenase (Photinus pyralis), P08659. actives 6.9% (n = 360,000). AID 588342, 2011. purified FLuc, Km substrates, luminescence inhibition. Potency, µM (highest dose often 57.5 µM), for the others: at the highest dose activity change, negative = inhibition, usual class: inhibitors;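 also: plate controls were vehicle for no effect and reference inhibitor for full effect; nearly all actives have a fitted effect of over 55% in size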
Target sequence (P08659 whole entry, looked up): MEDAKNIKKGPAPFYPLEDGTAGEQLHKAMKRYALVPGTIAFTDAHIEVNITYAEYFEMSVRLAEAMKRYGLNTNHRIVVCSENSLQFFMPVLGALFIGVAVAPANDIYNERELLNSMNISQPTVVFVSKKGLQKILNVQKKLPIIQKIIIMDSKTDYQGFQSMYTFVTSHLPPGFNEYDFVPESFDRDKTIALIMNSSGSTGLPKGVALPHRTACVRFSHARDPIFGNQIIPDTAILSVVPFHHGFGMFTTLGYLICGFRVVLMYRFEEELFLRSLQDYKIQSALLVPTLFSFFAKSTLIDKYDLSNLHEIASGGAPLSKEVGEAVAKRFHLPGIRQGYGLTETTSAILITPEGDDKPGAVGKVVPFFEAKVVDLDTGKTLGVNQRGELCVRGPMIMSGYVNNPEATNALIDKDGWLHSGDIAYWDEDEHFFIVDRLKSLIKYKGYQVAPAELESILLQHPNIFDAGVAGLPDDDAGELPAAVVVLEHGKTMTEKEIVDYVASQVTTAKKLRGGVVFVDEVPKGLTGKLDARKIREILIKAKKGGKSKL
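Purified P. pyralis luciferase (10nM final) with 10uM D-luciferin and 10uM ATP (Km levels) in 50mM Tris acetate pH 7.5, 10mM Mg acetate, 0.01% Tween-20, 0.05% BSA; qHTS 6-point titration, ~60 µM downward; luminescence read.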
Rab9 promoter act: qHTS Assay for Rab9 Promoter Activators | Huh7 Rab9 promoter-luciferase reporter, luminescence, 24 h | Potency, µM (highest dose often 9.22 µM), inactives show at the highest dose activation, negative = inhibition, most hits filed as activators | actives 2.8% (n = 320,000); also: % of control where 0% means no effect; nearly all actives have a fitted effect of over 60% in size
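Measured in stably transfected Huh7 cells bearing a Rab9 promoter–luciferase construct: 24 h compound treatment at 37 °C, followed by luminescence detection.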
ELG1 genotoxic: qHTS screen for small molecules that induce genotoxicity in human embryonic kidney (HEK293T) cells expressing luciferase-tagged ELG1; HEK293T ELG1-luciferase reporter, luminescence, 16 h; AID 504466, 2011; Potency, µM (top dose mostly 46 µM), for inactives: at the highest dose activity change, positive = activation, most hits filed as activators; actives 1.3% (n = 330,000); also: % of control where 0% means no effect; nearly all actives have a fitted effect of over 60% in size
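16 hr compound incubation (37 °C, 5% CO2) of HEK293T cells carrying luciferase-tagged ELG1; luciferase then measured by ONE-Glo luminescence after 30 min at RT.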
NPC1 promoter act: qHTS Assay for NPC1 Promoter Activators; Potency, µM (top dose mostly 9.22 µM), for inactives: top-dose activation, actives largely listed as activators; actives 2.4% (n = 320,000); Huh7 NPC1 promoter luciferase reporter, 24 h; AID 485313, 2010; also: % of control where 0% means no effect; nearly all actives have a fitted effect of over 60% in size
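Compounds in DMSO were transferred onto Huh7 NPC1-luciferase reporter cells pre-incubated 2 h; after 24 h at 37 °C, Amplite reagent was dispensed and luminescence recorded 10 min later.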
Numbers without * were called inactive; ? = inconclusive; nt = no result given; [ ] = remark or other dose. Shown are actives, neighbours in structure and some others; about 7.3% of the full set was active somewhere. Calls follow the shape of the dose curve; as a rule, active = well fitted curve in the direction sought with a large enough effect; inconclusive = small, poorly fitted or top-dose-only effect, or another doubt; inactive = no such curve, though single readings can be large; an effect the other way counts as inactive or inconclusive. Potency is read from the fitted curve at half-maximal effect.

SMILES	SMN2 splice up	Luc counter	FLuc modulator	Rab9 promoter act	ELG1 genotoxic	NPC1 promoter act
CCCC(=O)Nc1cccc(-c2nc3ncccc3o2)c1	3.5µM*	nt	6%	nt	nt	nt
COc1cc(/C=N/NC(=O)c2cccc([N+](=O)[O-])c2)ccc1OCc1ccccc1	0%	0%	10%	1%	-2%	-2%
Cn1ccc(C(=O)NC(=S)Nc2ccc([N+](=O)[O-])cc2O)n1	nt	nt	12µM*	2.8µM*	12µM*	2.2µM*
Cc1nn(-c2ccccc2)c(C)c1/C=N/NC(=O)c1cc(-c2cccs2)[nH]n1	4%	3%	13µM*	-21%	-1%	-11%
Cc1cc(O)c(C(=O)Cc2csc(C)n2)c(O)c1	?	-2%	27µM*	4µM*	?	?
O=C(Nc1nc(=O)c2ccccc2s1)c1ccccc1	43%	-4%	4.3µM*	20%	7.3µM*	0%
CCOC(=O)C1=C(CN2CCN(c3ccc(Cl)cc3)CC2)NC(=O)NC1c1ccc(OC)cc1 (stereo not drawn)	nt	nt	-6%	nt	nt	nt
N#Cc1ccc(S(=O)(=O)N2CCC(Oc3cccc(C(F)(F)F)c3)CC2)cc1	-1%	nt	-5%	nt	nt	nt
CC1=C(C(=O)Nc2ccc(C)cc2C)C(C(C)C)n2nc(SCc3ccccc3Cl)nc2N1 (stereo not drawn)	-9%	nt	0%	nt	nt	nt
CC(=O)c1c(C)[nH]c(C(=O)N2c3ccccc3CC2C)c1C (stereo not drawn)	2%	1%	4%	9%	14%	0%
c1ccc(COc2ccc(OCCCn3cncn3)cc2)cc1	10µM*	0%	4.3µM*	2.5µM*	4.1µM*	1.6µM*
COc1ccccc1CNC(=O)c1cccc(NC(=O)c2ccccc2)c1	-3%	2%	?	2%	-9%	1%
CCOc1ccc(NC(=O)c2ccc(NC(=O)COC(=O)Cc3ccc(OC)cc3)cc2)cc1	11µM*	0%	0%	2.5µM*	?	3.5µM*
Cc1ccc(NC(=O)N2CCC(CN3CCCCCC3)CC2)c(Cl)c1	nt	nt	2%	nt	nt	nt
O=C(O)c1ccc(N/N=C/c2cn(Cc3ccccc3F)c3ccccc23)cc1	nt	nt	21µM*	?	?	24%
CCCc1nn(C)c(C(=O)Nc2ccc(C(C)(C)C)cc2)c1Cl	-4%	1%	?	-3%	-3%	-5%
COc1ccc(-c2cc3nc(C)c(CCC(=O)N4CCN(c5ccc(F)cc5)CC4)c(C)n3n2)c(OC)c1	-8%	nt	6%	nt	nt	nt
Cc1nc2c(C)cccc2cc1C(=O)N/N=C/c1ccc(C(=O)O)cc1	3%	-4%	17µM*	0%	0%	1%
O=c1c(Cl)c(N2CCCCC2)cnn1-c1nc2ccccc2[nH]1	-63%	1.6µM*	0.38µM*	0.11µM*	?	?
COc1cc2c3cc1Oc1cc(ccc1O)C[C@@H]1c4c(cc(OC)c(O)c4Oc4ccc(cc4)C[C@H]3[N+](C)(C)CC2)CC[N+]1(C)C	6%[9.22 µM]	0%[7.66 µM]	nt	nt	nt	nt
COc1ccc(Nc2nc(-c3sc(N)nc3C)cs2)cc1	18%	-4%	13µM*	22%	?	?
CCOC(=O)c1c(C)c(-c2ccccc2)n(CC(=O)Nc2cc(OC)cc(OC)c2)c1C	-39%	nt	-13%	nt	nt	nt
N#CCCN1CCN(C(=S)c2ccc(-c3cc(Cl)ccc3Cl)o2)CC1	-17%	1%	-16%	1%	-3%	-2%
Cc1cc(Cl)c2oc(C(=O)NCCN3CCCCC3CO)c(C)c2c1 (stereo not drawn)	nt	nt	-16%	11%	?	13%
CCOC(=O)C1CCN(C(=O)Cn2ncc3c4ccccc4n(Cc4ccc(F)cc4)c3c2=O)CC1	-25%	nt	-4%	nt	nt	nt
SMILES	SMN2 splice up	Luc counter	FLuc modulator	Rab9 promoter act	ELG1 genotoxic	NPC1 promoter act
COc1ccccc1NC(=O)c1cc2cc(Br)ccc2oc1=N	nt	nt	4.8µM*	-1%[1.84 µM]	2%	26%
CCCCNC(=O)CCCN1C(=O)c2ccccc2Sc2ncccc21	nt	nt	0%	nt	nt	nt
CC(C)(CO)CNC(=O)CCc1nnc(CCCc2ccccc2)o1	nt	-1%	-15%	12%	4%	-1%
COc1ccc(-c2nc3cc(C(C)C)ccc3o2)cc1NC(=O)c1ccccc1[N+](=O)[O-]	-1%	nt	2.7µM*	nt	nt	nt
O=[N+]([O-])c1cccnc1NCCc1c[nH]c2ccccc12	nt	nt	?	2.5µM*	13µM*	3.5µM*
CN(C(=O)CSc1ncnc2sccc12)C1CCCCC1	nt	nt	13µM*	2.8µM*	?	?
O=C(/C=C/c1ccc(F)cc1)OCC(=O)c1ccc[nH]1	nt	nt	?	16%	6%	10%
Cc1ccccc1C(=O)Nc1cccc(-c2cn3ccccc3n2)c1	-4%	0%	6.7µM*	1%	-18%	0%
CCC(Cc1ccccc1)NC(=O)c1csc2c1CCCCC2 (stereo not drawn)	5%	nt	-1%	nt	nt	nt
Cc1cc(Nc2ccc(Cl)cc2)nc(N)n1	16%	-3%	19µM*	?	?	?
Nc1ccc2nc3c(=O)n(CCc4ccccc4)c(=O)[nH]c3nc2c1	nt	nt	-14%	17%	-3%	-1%
CCN(Cc1ccccc1)c1ccc(/C=N/N2CCOCC2)cc1	-14%	-3%	?	12%	13%	17%
Cc1ccc(NC(=O)c2ccc(OC(F)F)cc2)cc1S(=O)(=O)N(C)C	-55%	-6%	9.5µM*	0%	1%	8%
N#Cc1ccsc1NC(=O)COC(=O)c1cc2ccccc2cc1O	22µM*	-5%	4.3µM*	3.2µM*	?	18%
O=C(Nc1ccc2oc(=O)ccc2c1)c1cc2ccccc2o1	3.5µM*	-4%	7.6µM*	1.6µM*	?	2.5µM*
